Laboratory results: PubChem BioAssay (NCATS)
Records with an inconclusive call do not appear. Entries that show only a call come without a potency. Active and inactive are the calls of the source. Unless noted, calls follow the shape of the dose curve; as a rule, active = well fitted curve in the direction sought with a large enough effect; inconclusive = small, poorly fitted or top-dose-only effect, or another doubt; inactive = no such curve, though single readings can be large; an effect the other way counts as inactive or inconclusive.

Columns and labels:
[1] = qHTS for Inhibitors of the Functional Ribonucleoprotein Complex (vRNP) of Lassa (LASV) Arenavirus: LASV Primary Screen - GLuc reporter signal (AID 1347082; calls by dose curve; tested in HEK293 reporter line; also: series mostly up to about 57 µM; nearly all actives have a fitted effect of over 60% in size)
[2] = qHTS for Inhibitors of the Functional Ribonucleoprotein Complex (vRNP) of Lassa (LASV) Arenavirus: Viability assay - alamar blue signal for LASV Primary Screen (AID 1347083; calls by dose curve; tested in HEK293 reporter line; also: series mostly up to about 57 µM; nearly all actives have a fitted effect of over 80% in size)
[3] = qHTS for Inhibitors of the Functional Ribonucleoprotein Complex (vRNP) of Lymphocytic Choriomeningitis Arenaviruses (LCMV): Viability assay - alamar blue signal for LCMV Primary Screen (AID 1347085; calls by dose curve; tested in HEK293 reporter line; also: series mostly up to about 57 µM; nearly all actives have a fitted effect of over 80% in size)
[4] = target: Nucleoprotein (Lymphocytic choriomeningitis virus (strain Armstrong)) (UniProt P09992); experiment: qHTS for Inhibitors of the Functional Ribonucleoprotein Complex (vRNP) of Lymphocytic Choriomeningitis Arenaviruses (LCMV): LCMV Primary Screen - GLuc reporter signal (AID 1347086; calls by dose curve; also: series mostly up to about 57 µM; nearly all actives have a fitted effect of over 70% in size)
[5] = qHTS of pediatric cancer cell lines to identify multiple opportunities for drug repurposing: Primary screen for TC32 cells (AID 1347089); also: nearly all actives have a fitted effect of over 60% in size
Outline: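 Measured quantity: luminescence from CellTiter-Glo, reflecting metabolically active TC32 cells following 48 h of compound. Curves came straight from multi-point titrations, with 8 or 11 points in primary and 11 in confirmatory screening.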

[6] = qHTS of pediatric cancer cell lines to identify multiple opportunities for drug repurposing: Primary screen for DAOY cells (AID 1347090); also: series mostly up to about 46 µM; nearly all actives have a fitted effect of over 55% in size
Outline: (§1)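 Eight- or eleven-point concentration series, 48 h treatment at 37 degrees C in growth media; readout CellTiter-Glo luminescence. Potency and efficacy were taken from the concentration-response curves.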

[7] = qHTS of pediatric cancer cell lines to identify multiple opportunities for drug repurposing: Primary screen for SJ-GBM2 cells (AID 1347091); also: potency is read from the fitted curve at half-maximal effect
Outline: as §1

[8] = qHTS of pediatric cancer cell lines to identify multiple opportunities for drug repurposing: Primary screen for A673 cells (AID 1347092); also: nearly all actives have a fitted effect of over 45% in size
Outline: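 Cells are plated, rested 5 h, dosed by pintool, incubated 48 h, then lysed with CellTiter-Glo and read by luminescence. DMSO is the neutral control; bortezomib at 2.3 uM final is the positive control.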

[9] = qHTS of pediatric cancer cell lines to identify multiple opportunities for drug repurposing: Primary screen for SK-N-MC cells (AID 1347093); also: potency is read from the fitted curve at half-maximal effect
Outline: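 Metabolically active cells were quantified by ATP-dependent luminescence (CellTiter-Glo, 15 min at room temperature) following 48 h treatment. Cells had been plated at 500-1,000 per well and settled for 5 h beforehand.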

Nucleoprotein (Lymphocytic choriomeningitis virus (strain Armstrong)), sequence (P09992 whole entry, looked up): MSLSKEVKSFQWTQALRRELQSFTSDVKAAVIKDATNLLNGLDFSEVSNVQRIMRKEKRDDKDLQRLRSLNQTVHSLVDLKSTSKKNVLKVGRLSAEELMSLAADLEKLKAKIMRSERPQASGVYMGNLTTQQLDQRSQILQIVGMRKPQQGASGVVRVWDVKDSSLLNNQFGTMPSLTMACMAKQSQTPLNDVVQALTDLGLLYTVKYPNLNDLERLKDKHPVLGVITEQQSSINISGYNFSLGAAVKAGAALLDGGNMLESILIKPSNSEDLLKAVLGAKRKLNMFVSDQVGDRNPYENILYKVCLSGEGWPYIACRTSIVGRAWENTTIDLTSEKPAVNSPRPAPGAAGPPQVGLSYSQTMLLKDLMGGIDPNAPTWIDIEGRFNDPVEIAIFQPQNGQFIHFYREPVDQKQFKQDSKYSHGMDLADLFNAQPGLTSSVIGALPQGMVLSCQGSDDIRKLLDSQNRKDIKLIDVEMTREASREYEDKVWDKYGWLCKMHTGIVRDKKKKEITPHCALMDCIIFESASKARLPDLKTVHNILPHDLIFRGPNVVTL

| Compound | Potency [1] | Potency [2] | Potency [3] | Potency [4] | Potency [5] | Potency [6] | Potency [7] | Potency [8] | Potency [9] |
| --- | --- | --- | --- | --- | --- | --- | --- | --- | --- |
| C#CC(O)(C=CCl)CC (stereo unspecified) | inactive | inactive | inactive | inactive | inactive | inactive | inactive | inactive | inactive |
| CC(C)C[C@H](CN)CC(=O)O | inactive | inactive | inactive | inactive | inactive | inactive | inactive | inactive | 23.5 µM (active) |
| Nc1c(I)cc(I)c(C(=O)N(CCC(=O)O)c2ccccc2)c1I | inactive | inactive | inactive | inactive | – | – | – | – | – |
| CC(=O)C1CCOC1=O (stereo unspecified) | inactive | inactive | inactive | inactive | inactive | inactive | inactive | inactive | inactive |
| O=c1[nH]c2ccccc2n1C1CCNCC1 | inactive | inactive | inactive | inactive | inactive | – | inactive | inactive | – |
| C[C@]12CCC(=O)C=C1CC[C@@H]1[C@@H]2CC[C@@]2(C)[C@H]1CC[C@]2(C)O | inactive | inactive | inactive | inactive | inactive | inactive | – | inactive | – |
| O=C1CN=C(c2ccccc2)c2cc([N+](=O)[O-])ccc2N1 | inactive | inactive | inactive | inactive | – | inactive | inactive | inactive | – |
| COc1c2c(cc3c1OCO3)CCN(C)C2 | inactive | inactive | inactive | inactive | inactive | – | inactive | inactive | inactive |
| CC(C)(N)Cc1ccccc1Cl | inactive | inactive | inactive | inactive | inactive | – | inactive | inactive | inactive |
| O=C1c2ccccc2C(=O)c2ccccc21 | inactive | inactive | inactive | inactive | inactive | inactive | inactive | inactive | inactive |
| NC1=NC(=O)C(c2ccccc2)O1 (stereo unspecified) | inactive | inactive | inactive | inactive | inactive | – | inactive | inactive | inactive |
| COC(=O)C(Cl)C(=O)OC | inactive | inactive | inactive | inactive | inactive | – | inactive | inactive | inactive |
| CCCOC(=O)c1cncn1C(C)c1ccccc1 (stereo unspecified) | inactive | inactive | inactive | inactive | inactive | inactive | inactive | inactive | inactive |
| COP(=S)(OC)Oc1cc(Cl)c(Cl)cc1Cl | inactive | inactive | inactive | inactive | inactive | – | inactive | inactive | inactive |
| CC[N+]1(CC)CCC(OC(=O)C(O)(c2ccccc2)c2ccccc2)C1 (stereo unspecified) | inactive | inactive | inactive | inactive | inactive | – | inactive | inactive | – |
| COP(=S)(OC)Oc1ccc(SC)c(C)c1 | inactive | inactive | inactive | inactive | inactive | inactive | inactive | inactive | inactive |
| CCN[C@H](C)Cc1cccc(C(F)(F)F)c1 | inactive | inactive | inactive | inactive | inactive | – | inactive | inactive | inactive |
| c1ccc(CN2CCNCC2)cc1 | inactive | inactive | inactive | inactive | inactive | – | inactive | inactive | inactive |

| Compound | Potency [1] | Potency [2] | Potency [3] | Potency [4] | Potency [5] | Potency [6] | Potency [7] | Potency [8] | Potency [9] |
| --- | --- | --- | --- | --- | --- | --- | --- | --- | --- |
| CN1CCC(O)(c2ccc(F)cc2)C(C(=O)c2ccc(F)cc2)C1 (stereo unspecified) | inactive | inactive | inactive | inactive | inactive | – | inactive | inactive | inactive |
| CCC(C)(C)c1ccc(O)cc1 | inactive | inactive | inactive | inactive | inactive | – | inactive | inactive | inactive |
| O=C1OC(c2ccc(O)c(S(=O)(=O)O)c2)(c2ccc(O)c(S(=O)(=O)O)c2)c2c(Br)c(Br)c(Br)c(Br)c21 | inactive | inactive | inactive | inactive | inactive | – | inactive | inactive | inactive |
| CC(Cc1ccccc1)NCCn1cnc2c1c(=O)n(C)c(=O)n2C (stereo unspecified) | inactive | inactive | inactive | inactive | inactive | – | inactive | inactive | – |
| [N-]=[N+]=CC(=O)OC[C@H](N)C(=O)O | inactive | inactive | inactive | inactive | inactive | – | inactive | inactive | inactive |
| CCN(CCO)CCn1c(Cc2ccccc2)nc2c1c(=O)n(C)c(=O)n2C | inactive | inactive | inactive | inactive | inactive | – | inactive | inactive | inactive |
| COc1cc(CCN)cc(OC)c1OC | inactive | inactive | inactive | inactive | inactive | inactive | inactive | inactive | inactive |
| CC(C)NC(C)C | inactive | inactive | inactive | inactive | inactive | – | inactive | inactive | inactive |
| O=C1OC(CCN2CCCCC2)OC1(c1ccccc1)c1ccccc1 (stereo unspecified) | inactive | inactive | inactive | inactive | inactive | – | inactive | – | – |
| COP(=S)(OC)SCN1C(=O)c2ccccc2C1=O | inactive | inactive | inactive | inactive | inactive | – | inactive | – | – |
| CCC(CC)(CNC(=O)CCCO)c1cccc(OC)c1 | inactive | inactive | inactive | inactive | inactive | – | inactive | inactive | inactive |
| C[C@]12CC[C@@H]3c4ccc(OC(=O)N(CCCl)CCCl)cc4CC[C@H]3[C@@H]1CC[C@@H]2OP(=O)(O)O | inactive | inactive | inactive | inactive | inactive | inactive | 16.6 µM (active) | inactive | inactive |
| Nc1nc(N)nc(NC2CC2)n1 | inactive | inactive | inactive | inactive | inactive | inactive | inactive | inactive | inactive |
| C[C@]12CC[C@@H]3c4ccc(OC(=O)N(CCCl)CCCl)cc4CC[C@H]3[C@@H]1CC[C@@H]2O | inactive | inactive | inactive | inactive | inactive | – | – | inactive | inactive |
| Nc1ccccc1 | inactive | inactive | inactive | inactive | inactive | – | inactive | inactive | inactive |
| C[N+]1(CCF)[C@@H]2CC[C@H]1CC(OC(=O)C(O)(c1ccccc1)c1ccccc1)C2 (stereo partly specified) | inactive | inactive | inactive | inactive | inactive | inactive | inactive | inactive | inactive |
| CCCCCCC(=O)CCCCCC/C=C/C[C@@H](O)[C@H](O)[C@@](N)(CO)C(=O)O | inactive | inactive | inactive | inactive | inactive | – | inactive | inactive | inactive |
